Measurements taken from PubChem BioAssay AID686979 (National Center for Advancing Translational Sciences (NCATS), 2013).
The campaign covered roughly 420,000 compounds. About 50,000 (12%) were called active. Another 26% or so got no clear call; they are omitted. Calls follow the shape of the dose curve; as a rule, active = well fitted inhibition curve with a large enough effect; inconclusive = small, poorly fitted or top-dose-only effect; inactive = flat fitted curve, though single readings scatter. Shown is part of a subset that was picked to be rich in actives. Where a call stands in place of a potency, no number is given.

Test: qHTS for Inhibitors of human tyrosyl-DNA phosphodiesterase 1 (TDP1): qHTS in cells in presence of CPT; also: nearly all actives have a fitted effect of over 55% in size
Conditions: chicken DT40 Tdp1-/-;hTDP1 cells + 20 nM CPT, ATP luminescence, 48 h; series mostly up to 46.2 µM
Method in brief: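 Chicken DT40 Tdp1-/- cells stably complemented with human TDP1 were seeded at 400 cells/well in medium containing 20 nM camptothecin, exposed to pin-transferred compounds, and grown at 37 °C for at least 48 hr. Viability was read as ATP luminescence.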
Potency is read from the fitted curve at half-maximal effect.

SMILES	Potency
Cc1c(-c2cccc(NC(=O)C(C)(C)C)c2)nc2ncccn12	inactive
COc1ccc(C2c3ccc(O)cc3Oc3ncn(CCCO)c(=N)c32)cc1OC (stereo unspecified)	inactive
CN1OC[C@@H]2CN(C(=O)C(C)(C)C)[C@H](c3ccc(-n4ccnc4)cc3)C[C@@H]21	inactive
CCN(CC)Cc1c(C(=O)N/N=C/c2cccc(OCc3ccc(F)cc3)c2)nnn1-c1nonc1N	inactive
O=C(NC(Cc1ccccc1)C(=O)O)/C(=C\c1ccccc1)NC(=O)c1ccco1 (stereo unspecified)	inactive
C=CCOc1c(Br)cc(/C=N\n2nnnc2N)cc1OC	inactive
COC(=O)[C@@]1(Sc2ccc(C)cc2)CC(=O)N(c2cccc(SC)c2)[C@@H]1c1ccccc1	18.4 µM (active)
COC(=O)c1ccc(-c2c(-c3ccccc3)ncc3cc(OC)c(OC)cc23)cc1	20.6 µM (active)
CCC(=O)Oc1cccc(C(=O)Nc2ccc(-c3nnc(-c4ccco4)o3)cc2)c1	6.51 µM (active)
CC(C)(C)CN1C(=O)C(=O)NC[C@H]1Cc1cccc2ccccc12	inactive
O=S(=O)(Cc1cc(Sc2ccccc2)nc(-c2ccccc2)n1)c1ccccc1	23.1 µM (active)
Cc1nn(C)cc1S(=O)(=O)N1CCN(c2ccc(F)cc2)CC1	inactive
Cc1c(C(=O)NCC(c2ccco2)N2CCCC2)oc2ccc(Cl)cc12 (stereo unspecified)	20.6 µM (active)
CCN(CC)c1ccc(NC(=O)Cn2nc3c(cc2=O)CCCC3)c(C)c1	inactive
Cc1cc(SCc2c(F)cccc2Cl)nc(=O)[nH]1	inactive
Cc1ccc(S(=O)(=O)N2CCN(C(=O)Cc3sc(C)nc3-c3ccc(F)cc3)CC2)c(C)c1	18.4 µM (active)
Cc1ccc(C)c(NC(=O)COC(=O)Cn2c(C)csc2=O)c1	inactive
CC(C)C[C@H]1CNC(=S)N1C[C@H]1CCCN1C[C@H](Cc1ccc(O)cc1)N1C[C@H](Cc2ccc(O)cc2)N(CC2CCCCC2)C1=S	25.9 µM (active)
CCCCOc1ccc(NC(=O)c2cc3c(n(-c4ccc(Cl)cc4)c2=O)CCCC3=O)cc1	inactive
COc1cc(NC(=S)N2CCCC(C)C2)cc(OC)c1OC (stereo unspecified)	inactive
CCOC(=O)CSc1nc(C)cc2c1C(=O)OC2	inactive
O=C(CN1C(=O)c2ccccc2C1=O)NCc1ccc(C(=O)O)cc1	inactive
Cc1[nH]c2ccccc2c1/C=N\NC(=O)Cn1nnc(-c2ccccc2)n1	inactive
CN=C(NC#N)NCCSCc1nc[nH]c1C	inactive
CC(=O)CSc1nc(CCc2ccccc2)c(C#N)c(=O)[nH]1	inactive
O=S1(=O)CC(N2CCSCC2)CN1Cc1cn(Cc2cccc(Cl)c2)nn1 (stereo unspecified)	inactive

SMILES	Potency
CSc1ccc(/C=C2\NC(=O)NC2=O)cc1	inactive
CCCNC(=O)N1CCC(c2ccc3c(c2)OCO3)CC1	inactive
CCOC(=O)c1c(NC(=O)CN2C(=O)NC3(CCC(C)CC3)C2=O)sc(C)c1CC (stereo unspecified)	inactive
O=C(Nc1ccc(Cl)cc1)C1c2cccc[n+]2CC(=O)N1Cc1ccc2c(c1)OCO2 (stereo unspecified)	1.3 µM (active)
COc1cc(C(=O)NC2CCN(C)CC2)ccc1Nc1ncc2c(n1)N(C1CCC(O)CC1)CCC(=O)N2C (stereo unspecified)	16.4 µM (active)
Cc1ccc(NC(=O)CSc2nnc(COc3ccccc3C)o2)cc1	inactive
O=C1CCNCCN1[C@H](CO)Cc1ccccc1	inactive
CC(=O)c1cccc(-n2nnnc2SCC(=O)NNC(=O)C2CCCCC2)c1	inactive
Fc1ccccc1CNC(=S)Nc1ccc(Cl)cc1	20.6 µM (active)
CC(C)CNC(=O)CC(c1ccccc1)c1c(O)ccc2ccccc12 (stereo unspecified)	inactive
CCOc1ccc(N(CC)S(=O)(=O)N2CCCC(C(=O)Nc3ccc(C(C)=O)cc3)C2)cc1 (stereo unspecified)	20.6 µM (active)
COc1ccc(S(=O)(=O)N(C)C[C@H]2OCc3cnnn3CCCC(=O)N([C@H](C)CO)C[C@H]2C)cc1	inactive
Cc1ccc(S(=O)(=O)N2CCC(=O)N([C@H](COCc3ccccc3)C(C)C)CC2)cc1	inactive
CC1CN(C(=S)Nc2cccc(F)c2)CC(C)O1 (stereo unspecified)	inactive
CCOc1ccc(C2C(C(=O)O)c3ccccc3C(=O)N2CCN2CCOCC2)cc1 (stereo unspecified)	inactive
Cc1cc(C)c(C2C3=C(Nc4c2c(C)nn4-c2ccccn2)c2ccccc2C3=O)c(C)c1 (stereo unspecified)	13 µM (active)
CC1(c2ccc3ccccc3c2)NC(=O)N(CC(N)=O)C1=O (stereo unspecified)	inactive
CCC(Oc1ccccc1C)C(=O)Nc1ccc(S(=O)(=O)Nc2cc(C)on2)cc1 (stereo unspecified)	inactive
COc1cc(C)nc(N2CCCC(C(=O)NCC(C)C)C2)n1 (stereo unspecified)	inactive
Cn1c(=O)c(=O)n(C)c2cc(NC(=O)c3ccccc3Br)ccc21	inactive
Cc1cccc(-n2nc3c(c2NC(=O)c2ccc(Br)o2)CSC3)c1C	inactive
CCOC(=O)c1ccc(-c2ccc(/C=C(\C#N)C(=O)Nc3ccc(OCC)cc3)o2)cc1	inactive
COc1ccc(NC(=O)CCc2nnc3n(CC(C)C)c(=O)c4ccccc4n23)cc1OC	inactive
CC(OC(=O)c1ccc2ccccc2n1)C(=O)c1ccccc1 (stereo unspecified)	inactive
Nc1ccc(N=Nc2ccccc2Cl)c(N)n1	inactive
COc1ccc(C(=O)c2oc3ccccc3c2NC(=O)COc2cccc(C)c2)cc1	inactive

SMILES	Potency
Cc1nn(-c2ccccc2)c2c1C(c1cccc([N+](=O)[O-])c1)N(c1ccccc1)C(=O)N2 (stereo unspecified)	inactive
CC1=CC2=NC(=O)/C(=C/c3coc4ccccc4c3=O)C(=N)N2O1	inactive
O=C(c1nnc(-c2ccc(Cl)cc2)o1)C1CCCC1	inactive
Cc1ccc2cccc([N+](=O)[O-])c2n1	inactive
Cc1cc(C(=O)NCCc2ccc(Cl)cc2)n(-c2ccccc2)n1	20.6 µM (active)
C=CCC[C@@H](Cc1ccc(F)cc1)C(=O)OC[C@@H](C)NC(=O)[C@H](CC=C)CC(=O)N(CCO)Cc1ccccc1	13 µM (active)
CCSc1nnc(NC(=O)c2cc(=O)c3cc(C)c(C)cc3o2)s1	inactive
Cc1nnc(C(=O)NC(C)(C)c2nc(C(=O)NCc3ccc(F)cc3)c(O)c(=O)n2C)o1	inactive
CC(NC(=O)c1ccco1)c1ccc2c(c1)OCO2 (stereo unspecified)	inactive
CCN(C(=O)COc1ccc(C(=O)c2ccccc2)cc1)c1ccccc1	18.4 µM (active)
COc1ccc(CCn2cc3c(c2-c2ccc(Br)cc2)c(=O)n(C)c(=O)n3C)cc1OC	23.1 µM (active)
CC(C)NC(=O)N1CCN(c2ccncc2S(=O)(=O)N2CCCCC2)CC1	inactive
CC(NC(=O)c1ccccc1SCC(=O)N1CCCC1)c1ccccc1 (stereo unspecified)	inactive
c1ccc(CC2CCN(c3nc4ccccc4n4cnnc34)CC2)cc1	inactive
COc1cccc(NC(=O)CN(C)C(=O)CSCc2nc3scc(-c4cccs4)c3c(=O)[nH]2)c1	inactive
COc1ccc(-n2cc(CNC3CCOCC3)c(-c3cccc(F)c3)n2)cc1	20.6 µM (active)
COc1ccc2c(c1)C(NS(=O)(=O)OCC(Cl)(Cl)Cl)CCC2 (stereo unspecified)	inactive
COc1ccccc1NC(=O)c1c(Br)cnn1C	inactive
O=C(OCC(=O)N1CCOCC1)c1ccc(N2CCOCC2)c([N+](=O)[O-])c1	inactive
CN(Cc1ccccc1Cl)C(=O)C1CCC(=O)N(CCc2cccc(F)c2)C1 (stereo unspecified)	inactive
COc1ccccc1N(CC(=O)NC1CCCC1)C(=O)C1(C)CC(=O)N=C2C=CC(C)=CN21 (stereo unspecified)	inactive
O=C1N/C(=C/c2cccs2)C(=O)N1Cc1ccc(F)cc1	inactive
CCOC(=O)C(C)N(c1ccccc1Cl)S(C)(=O)=O (stereo unspecified)	inactive
COc1ccc(C(=O)Oc2ccc(-c3nnco3)cc2)cc1S(=O)(=O)N1CCOCC1	inactive
CCN(CC)c1ccc(NC(=O)c2ccc(Cl)nc2)cc1	2.91 µM (active)
CCOc1cccc2c1OC1(CCCCC1)N1N=C(c3cccnc3)CC21 (stereo unspecified)	inactive

SMILES	Potency
CN(CC(=O)O)S(=O)(=O)c1ccc2oc3ccccc3c2c1	inactive
Cc1ccc(NC(=O)C(Cc2ccccc2)NS(=O)(=O)c2ccc3c(c2)oc(=O)n3C)cc1C (stereo unspecified)	inactive
O=c1[nH]c2ccccc2s1	inactive
COc1ccc(Cl)cc1N(CC(=O)N1CCCCC1)S(C)(=O)=O	inactive
CSc1ccc(CN2CCC2(C)C(=O)NCc2ccccc2Br)cc1 (stereo unspecified)	18.4 µM (active)
O=C(Nc1ccc2c(c1)OCO2)c1cc(-c2cccc(Cl)c2)on1	inactive
CCCCn1c(SCC(=O)NCC2CCCO2)nc2ccc(N3CCOCC3)cc2c1=O (stereo unspecified)	inactive
CC1(C)S[C@@H]2[C@H](NC(=O)COc3ccccc3)C(=O)N2C1C(=O)OCc1ccccc1 (stereo partly specified)	inactive
CC(C)c1c(C(=O)N/N=C/c2ccccc2C(=O)O)nnn1-c1nonc1N	inactive
CCCN(C(=O)COC(=O)CNS(=O)(=O)c1ccc(NC(C)=O)cc1)C1CCS(=O)(=O)C1 (stereo unspecified)	inactive
S=C(NCc1ccc2c(c1)OCO2)NCc1ccco1	inactive
CCCCc1nnc(NC(=O)CSc2nc(C)cc(=O)[nH]2)s1	inactive
O=C(N/N=C/c1cccc(OC(=O)c2ccc([N+](=O)[O-])cc2)c1)c1cccnc1	inactive
Cc1nc2ccccc2c(=O)n1NC(=O)c1ccccc1	inactive
COc1ccc(S(=O)(=O)N2CCC(C(=O)NCCC(=O)NCc3cccc(OC)c3)CC2)cc1	inactive
COc1ccc(CCN(C(=O)COc2ccccc2)c2nc(-c3ccccc3)cs2)cc1OC	inactive
CSc1ncc(C(=O)Nc2ccc(C)cc2C)c(C)n1	inactive
C=CCn1c(=NC(=O)c2ccc(S(=O)(=O)N3CCCC3)cc2)sc2cc(NC(C)=O)ccc21	inactive
CCS(=O)(=O)N1CCCC(C(=O)NCc2ccc(C)cc2)C1 (stereo unspecified)	inactive
CCCN(C(=O)CSc1nnc(N)s1)c1c(N)n(Cc2ccccc2)c(=O)[nH]c1=O	inactive
COc1ccc(Cl)cc1NC(=O)NC(C)C(C)(C)C (stereo unspecified)	inactive
c1cncc(-c2nnc3n2C2(CCCCC2)Cc2ccccc2-3)c1	inactive
COc1ccc(C(=O)N(C)CC(O)c2ccccc2)cc1OC1CCN(C(C)=O)CC1 (stereo unspecified)	inactive
